According to PubChem BioAssay (NCI):
“And” between values parts separate entries of the source, which are not always exact repeats. Equal entries are not always repeated. About 79,000 compounds went through this panel and 15% of them were active in at least one assay; those are over-represented in the sample as a whole. A number with no mark means an inactive call. The source made the active and inactive calls. Cut-off read from the data, not from the text of the source: active = growth inhibition above about 70%; inactive = the rest.

Test: NCI Yeast Anticancer Drug Screen. Data for the rad50 strain (AID 155);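 note: 0% = growth of vehicle-only cultures of the same strain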
Settings: S. cerevisiae rad50 strain growth inhibition, stronger effect = higher value
Experimental: Growth inhibition of yeast strains with defined genetic alterations is measured as a screen for potential anti-cancer activity. Selected strains with alterations in DNA damage repair or cell cycle control were exposed to compounds and growth inhibition was measured relative to vehicle treated controls. The strain used in this assay is rad50

[1] = at 5.0 µM (retest, dose inferred, filed as 0.5)
[2] = at 50.0 µM (retest, dose inferred, filed as 5.0)

Row | Structure (SMILES) | growth inhibition [1] | growth inhibition [2] | growth inhibition (at 50.0 µM)
1 | Cc1cccc2c(N)c3ccccc3nc12 | 12% | 57% | 87.7% (active)
2 | Oc1c(C(Nc2ccccc2)c2ccccc2)ccc2cccnc12 (stereo not given) | -5% | 92% (active) | 96.9% (active)
3 | Cc1cc(O)c(O)c(C(C)(C)CC(C)(C)C)c1 | 36% | 87% (active) | 91.3% (active)
4 | CCCCC(C=O)(C=C=C(C)C)CC (stereo not given) | -4% | 28% | 51.4%
5 | C=C1C(=O)OC2CC1C(OC(=O)/C=C/c1ccccc1)C/C(C)=C/CC/C(C)=C/CCC2(C)O (stereo not given) | 50% | 93% (active) | 82.8% (active)
6 | CCCCCCCCCCCC[N+]1(CCCCCCCCCCCC)CCCC(C)C1 (stereo not given) | 99% (active) | 99% (active) | 88.8% (active)
7 | O=C1c2ccccc2Cc2cccc(Cl)c21 | 15% | 72% (active) | 88.5% (active)
8 | CCCOC(=O)c1nc(N(CC2CCCCC2)C(=O)NC)sc1/N=C/c1ccccc1 | 67% | 86% (active) | 5.15%
9 | CCCCCCCCCCCCCCCC[N+]1(C)CCCC1c1cccnc1 (stereo not given) | 93% (active) | 99% (active) | 14.3%
10 | Oc1ccc(Br)cc1Sc1cc(Br)ccc1O | 6% | 99% (active) | 87.9% (active)
11 | C[C@@]1(CO)[C@H](O)CC[C@@]2(C)[C@H]1CC[C@H]1C[C@@H]3C[C@@]12CC[C@@]3(O)COC(=O)CN | 0% | 65% | 97.3% (active)
12 | CN1CCC(CN2c3ccccc3Sc3ccccc32)C1 (stereo not given) | 2% | 16% | 38.5%
13 | COc1cc(C=O)ccc1O |  |  | 0.2% and 12.1%
14 | CC(=O)N(O)CCCCCNC(=O)CCC(=O)N(O)CCCCCNC(=O)CCC(=O)N(O)CCCCCN |  |  | 12.6% and 8%
15 | c1ccc(CSSCc2ccccc2)cc1 |  |  | 9.45% and -1.4%
16 | CCOC(=O)c1ccc(O)c(O)c1 |  |  | -23.9% and 15.5%
